Source: PubChem BioAssay AID371 (SRMLSC, 2006)
“And” between values parts separate entries of the source, which are not always exact repeats. Equal entries are not always repeated. Hit rate of the full screen: of about 3,300 compounds, about 280 (8.5%) were called active. This is one part of a sample in which actives are shown more often than they occur. Unmarked numbers belong to inactive results.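 The calls were made as follows: active = mean growth inhibition over the two runs of 50% or more; inactive = mean growth inhibition under 50%.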

test: A549 NSCLC cell proliferation inhibitors – ATP luminescence, human non-small cell lung line, primary screen (AID 371); settings: at 10 µM, hits give high values;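 also: compound exposure lasted 72 h before the ATP read; 0% = untreated cell signal and 100% = no luminescence left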

SMILES | growth inhibition
O=C(O)CCCCCCC1C(=O)NC(=O)N1CCC(O)C1CCCCC1 (stereo not given) | -11.2%
CCCNCC(O)COc1ccccc1C(=O)CCc1ccccc1 (stereo not given) | 54.2% (active)
CN1CCN(C2=Nc3ccccc3Oc3ccc(Cl)cc32)CC1 | 18.5%
Cc1ccccc1COc1ccc(/C(O)=C2/C(=O)C(=O)N(CCCn3ccnc3)C2c2ccco2)cc1 (stereo not given) | 1.79%
COC(=O)c1ccccc1OCc1cccc(C)n1 | 6.89%
C=COC(=O)CSc1nc(-c2cccs2)ccc1C#N | 5.33%
COc1cc2c(cc1OC)C1(CCCC1)C(N)=C2C#N | 54.9% (active)
Cc1ccc2[nH]c3c(NCCN4CCOCC4)ncnc3c2c1 | 18%
Cc1cc(C)n(C(=O)CSc2nc3ccccc3o2)n1 | -7.75%
Cn1c(Cl)cnc1C1CC(=O)c2cc(Cl)ccc2O1 (stereo not given) | 62.9% (active)
CCCCOc1cc(C(=O)NCCN(CC)CC)c2ccccc2n1 | 81.4% (active) and 70.4% (active)
CCSc1nnc(NC(=O)C(CC)(C(F)(F)F)C(F)(F)F)s1 | 66% (active)
O=C(CCCN1C(=O)c2ccccc2C1=O)N1CCC(c2ccccc2)C1 (stereo not given) | -0.61%
O=CN1CCN(C(=O)CN2C(=O)c3ccccc3C2=O)CC1 | -3.2%
CC1(C)Cc2c(C#N)c(SCCC#N)nc(N3CCOCC3)c2CS1 | 26.4%
CCCCC(=O)Nc1c(O)c2ccccc2[nH]c1=O | 3.38%
COc1ccccc1-c1nnc2sc(C3CCCCC3)nn12 | 24.4%
CCCSc1nnc2n(C)c(=O)c3c4c(sc3n12)CCC4 | 20.4%
CCOC(=O)C1CCCN(c2nc3ccccc3nc2C(C#N)C(=O)OC(C)COC)C1 (stereo not given) | 24.2%
O=c1c2ccccc2[nH]c(=S)n1CCN1CCC(=C(c2ccc(F)cc2)c2ccc(F)cc2)CC1 | 69.1% (active)
CCOc1cccc(-c2nnc3sc(-c4ccc(C)cc4)nn23)c1 | 48.3%
O=C1OC2CCC1(c1ccccc1)C2 (stereo not given) | -2.09%
CCOC(=O)C1=C(C)OC(N)=C(C#N)C1c1cc2ccccc2nc1N1CCCCC1 (stereo not given) | 22.5%
COCCCNC(=O)C(C#N)c1nc2ccccc2nc1N1CCCC1 (stereo not given) | 9.56%
CCCCNC(=O)c1c(N)n(/N=C/c2cccnc2)c2nc3ccccc3nc12 | 5.46%
CC[C@]1(O)CC2CN(CCc3c([nH]c4ccccc34)[C@@](C(=O)OC)(c3cc4c(cc3OC)N(C=O)[C@H]3[C@@](O)(C(=O)OC)[C@H](OC(C)=O)[C@]5(CC)C=CCN6CC[C@]43[C@@H]65)C2)C1 (stereo not given in full) | 59.6% (active)
CCOC(=O)N1CCN(C(=O)c2cn(CC)c3cc(N4CCN(C)CC4)c(F)cc3c2=O)CC1 | 0.65%

SMILES | growth inhibition
Brc1cccc(-c2cnc3n2CCCCC3)c1 | 24.1%
Cc1ccc(-n2ncc3c(N4CCC(C(N)=O)CC4)ncnc32)c(C)c1 | 7.75%
CCOC(=O)c1[nH]c2ccc(OC)cc2c1NC(=O)CN1CCN(c2ccccn2)CC1 | 0.14%
CCCCN(CCCC)c1nc2ccccc2nc1C(C#N)C(=O)NCCCOC (stereo not given) | 9.29%
COCCCNC(=O)c1c(N)n(/N=C/c2cccs2)c2nc3ccccc3nc12 | 17%
COc1ccc(C2=CC(c3ccc(C)cc3)n3nnnc3N2)cc1 (stereo not given) | 27.9%
Nc1c(C(=O)NCc2ccco2)sc2nc(N3CCOCC3)c3c(c12)CCCC3 | 18.2%
Cc1nnc2n(-c3ccccc3)c(=O)c3c4c(sc3n12)COC(C)(C)C4 | -0.59%
Cc1cc(=O)n2[nH]cnc2n1 | 4.42%
CCOC(=O)CSC1=C(C#N)C(c2ccc(OC)cc2)C2=C(CC(C)(C)CC2=O)N1 (stereo not given) | 9.46%
Oc1ccccc1-c1nc(NCc2ccco2)c2ccccc2n1 | 31.9%
COc1ccccc1-c1nnc2sc(COc3ccccc3)nn12 | 22%
COc1cccc(-c2nc(NC(C)C)c3ccccc3n2)c1O | 77.9% (active)
COc1ccc(/C=N/n2cncn2)cc1COc1ccc(NC(C)=O)cc1 | 5.25%
Cn1c(=O)[nH]c(=O)c2c1nc(Br)n2CCSc1ncccn1 | 4.37%
CCCOc1ccc2nc(NC(=O)OC)[nH]c2c1 | 48.4%
CCC(=O)Oc1ccc(C(CC)C(CC)c2ccc(OC(=O)CC)cc2)cc1 (stereo not given) | 62.3% (active)
O=C1CC(N(O)C2CC(=O)N(Cc3ccccc3)C2=O)C(=O)N1Cc1ccccc1 (stereo not given) | 9.01%
CN(C=C1C(=O)CC(C)(C)CC1=O)CCN1CCNCC1 | 3.03%
Cc1cc(O)c(C(C)C)cc1N=C1CSC(=O)N1 | 7.06%
c1ccc(CN2CCN(c3ncnc4c3[nH]c3ccccc34)CC2)cc1 | 63% (active)
CCOc1ccc(Cc2nc(N)nc(N)n2)cc1 | 2.96%
COC(=O)CN(c1nc(C)cc(OC)n1)S(=O)(=O)c1ccccc1 | 12.9%
Brc1ccc(-c2cnnc(N3CCCC3)n2)cc1 | 24%
O=C(COc1ccccc1)Nc1ccc(-c2nnc(-c3ccco3)o2)cc1 | -6.02%
O=c1/c(=C\c2cccn2-c2ccccc2)sc2nc3ccccc3n12 | 26.5%
Cc1ccc2cc(CNC(C)(C)C)c(=O)[nH]c2c1 | -14.5%

SMILES | growth inhibition
CCCCc1nc2n[nH]c(N)c2c2c1CCCC2 | 12.1%
CCC(=O)Oc1ccc(/C(CC)=C(\CC)c2ccc(OC(=O)CC)cc2)cc1 | 71.7% (active)
Cc1nn(CC(N)=O)c(=O)c2ccccc12 | 25.7%
CN(C)CCCN1c2ccccc2Sc2ccc(C(F)(F)F)cc21 | 90.7% (active)
CCN(CC)c1ccc(C2Nc3cccc4cccc(c34)N2)c(O)c1 | 77.5% (active)
CCOC(=O)N1CC=C2C(C#N)=C(N)C(C#N)(C#N)[C@H](c3cccs3)[C@H]2C1 | 8.61%
COC(=O)c1sc(NC(=O)c2oc3ccccc3c2C)nc1C | 33.4%
Cc1ccc2[nH]c3c(c2c1)CCCC3C(N)=O (stereo not given) | 0.63%
CCC(CC)n1[nH]c(=O)cc1N | 1.19%
N#Cc1ccc(-c2ccco2)nc1SCC(=O)c1ccc(Cl)cc1 | 36.8%
COc1ccccc1N1CCN(C(=O)c2c(C)cc(=O)oc2C)CC1 | -0.18%
CCCCNc1nc2c(c(=O)n(C)c(=O)n2C)n1Cc1cccc(OC)c1 | 59.5% (active)
Cc1cc(SCCC(=O)O)nc2ccccc12 | -1.53%
Cc1cc(C)nc(N(C#N)CN2C(=O)c3ccccc3C2=O)n1 | -0.78%
CC(C)C1C(C#N)=C(N)Oc2n[nH]c(C(C)(C)C)c21 (stereo not given) | -3.11%
O=C(Nc1ccc(Cl)cn1)C1CCCN1S(=O)(=O)c1ccccc1 (stereo not given) | -16.6%
CCOc1cccc(-c2nnc3sc(-c4cccs4)nn23)c1 | 2.48%
COc1cccc(N2CCN(c3ncnc4c3[nH]c3ccc(F)cc34)CC2C)c1 (stereo not given) | 93% (active)
O=C(O)CCN(CCC(=O)O)c1nnc(SCc2ccccc2)s1 | -4.61%
CCCC(=O)N1CCN(c2nc(CC(C)C)c3c(c2C#N)CCC3)CC1 | 53.8% (active)
COc1ccc2c(c1OC)C(=O)OC2C1c2c(cc3c(c2OC)OCO3)CCN1C (stereo not given) | 23.2%
CCc1nc(NC2CCCCC2)c(C#N)c2c1COC(C)(C)C2 | 46.1%
CCOC(=O)c1[nH]c2cc3c(cc2c1NC(=O)CN1CC(C)CC(C)C1)OCO3 (stereo not given) | 6.05%
Cc1ccc(-c2nn3c(-c4cccc(Cl)c4)nnc3s2)cc1 | 45%
CC(C)Cc1nc(N2CCOCC2)c(C#N)c2c1CCC2 | 4.59%
COc1cc2[nH]c3c(=O)n(CCN(C(C)C)C(C)C)cnc3c2cc1OC | 5.76%
